# Screens as filed in PubChem.
# In the library only some 3.4% were active in any assay of this set; here they are far more common.
# pPAFAH inh: pPAFAH (human) enzyme inhibition; inhibition, % at 3.39 µM; AID 463082; 330,000 tested, 1.5% active; recombinant pPAFAH, FP-rhodamine probe fluorescence polarization; Q13093;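 active means inhibition above the mean inhibition across the screen plus 3 SD, cut at about 25% in these data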;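 further: inhibitors block binding of the rhodamine activity-based probe so polarization drops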
# PAFAH1B2 inh: blocks human PAF acetylhydrolase 1b catalytic subunit 2 | 340,000 tested, 1.2% active | P68402 | AID 492953 | inhibition, % at 3.39 µM | recombinant PAFAH1B2, FP-rhodamine activity probe, fluorescence polarization;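 active means inhibition above the mean of all tested compounds plus 3 SD, cut at about 24% in these data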
# PAFAH1B3 inh: PAFAH1B3 (human) inhibition; Q15102; recombinant PAFAH1B3, FP-rhodamine probe, fluorescence polarization; inhibition, % at 3.39 µM; 340,000 tested, 0.28% active; AID 492972;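 active means inhibition above the screen-wide average of all tested compounds plus 3 SD, cut at about 25% in these data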
# PP5 primary: PP5 (human) phosphatase inhibition. AID 1987. P53041. purified PP5c, OMFP substrate fluorescence. inhibition, % at 6.7 µM. 320,000 tested, 0.18% active;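 active means inhibition above the campaign's mean inhibition across all tested compounds plus 3 SD, cut at about 9.5% in these data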
# Target sequence (P53041 whole entry, looked up): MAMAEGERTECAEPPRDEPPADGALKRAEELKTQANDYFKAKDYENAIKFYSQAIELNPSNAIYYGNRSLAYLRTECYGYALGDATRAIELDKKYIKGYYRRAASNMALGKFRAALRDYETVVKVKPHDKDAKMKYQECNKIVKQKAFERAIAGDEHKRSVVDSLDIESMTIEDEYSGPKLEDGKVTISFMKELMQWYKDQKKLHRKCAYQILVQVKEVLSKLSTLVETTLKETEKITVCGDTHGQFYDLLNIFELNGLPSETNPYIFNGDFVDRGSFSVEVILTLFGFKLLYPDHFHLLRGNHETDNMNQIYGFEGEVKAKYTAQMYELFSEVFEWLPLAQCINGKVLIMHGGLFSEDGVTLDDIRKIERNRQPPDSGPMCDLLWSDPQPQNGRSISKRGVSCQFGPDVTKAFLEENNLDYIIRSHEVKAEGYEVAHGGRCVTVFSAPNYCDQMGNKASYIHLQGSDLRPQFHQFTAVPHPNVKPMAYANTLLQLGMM
# PP1 counter: counter-screen for PP5 inhibitors: inhibitors of human PP1-alpha; purified PP1alpha, OMFP fluorescence; inhibition, % at 6.7 µM; 320,000 tested, 0.9% active;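 active means inhibition above the mean inhibition of all tested compounds plus 3 SD, computed separately for each screening campaign, cut at about 15% in these data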
# PAFAH2 FP inh: inhibitors of human PAFAH2. Q99487. recombinant PAFAH2, FP-rhodamine activity probe, fluorescence polarization. inhibition, % at 3.39 µM. 340,000 tested, 0.99% active. AID 492956;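 active means inhibition above the mean over all tested compounds plus 3 SD, cut at about 30% in these data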;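 further: inhibitors block probe labeling of enzyme so polarization drops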
# PP5 inh confirm: confirmation of human PP5 phosphatase inhibitors; inhibition, % at 6.7 µM; 460 tested, 22% active; AID 2331; shares compounds with PP5 primary; Purified PP5, fluorogenic phosphatase substrate, fluorescence; in the data active means inhibition above about 9.5%
# PP1 counter 3x: inhibits human PP1 phosphatase in PP5 counter-screen; AID 2355; 460 tested, 4% active; inhibition, % at 6.7 µM; PP1 enzyme, fluorescent phosphatase substrate; shares compounds with PP5 primary; in the data active means inhibition above about 16%
# Numbers stand for hits; n = inactive; x = no result shown.
SMILES,pPAFAH inh,PAFAH1B2 inh,PAFAH1B3 inh,PP5 primary,PP1 counter,PAFAH2 FP inh,PP5 inh confirm,PP1 counter 3x
O=C(O)CCN1C(=O)/C(=C/c2ccc(-c3nc4ccccc4s3)o2)SC1=S,n,n,n,n,n,n,x,x
O=C1c2cccc3cccc(c23)C(=O)N1OS(=O)(=O)c1ccccc1,n,n,n,n,n,n,x,x
CCN(CC)S(=O)(=O)c1cc(C(=O)Nc2nncs2)c(Cl)cc1Cl,n,n,n,11,n,n,n,n
Cc1cccc(N/C(N)=N/c2nc3c(c(=O)[nH]2)CCCC3)c1,n,n,n,13,n,n,n,n
NS(=O)(=O)c1cc(C(=O)OCC(=O)NC2CCCCCCC2)ccc1Cl,x,n,n,x,x,n,x,x
CC(C)C[C@H](NC(=O)c1nc[nH]c1C(=O)N[C@@H](CC(C)C)C(=O)OC(C)(C)C)C(=O)OC(C)(C)C,n,n,n,10,n,n,n,n
CC(=O)N(Cc1c(C)nn(-c2ccccc2)c1Cl)c1ccc(Cl)cc1,n,n,n,n,n,n,x,x
CC(C)C[C@H](NC(=O)c1[nH]cnc1C(=O)N[C@H](C)c1ccccc1)C(=O)OC(C)(C)C,n,n,n,10,n,n,n,n
CCCCCCCC(=O)OCC(=O)[C@@]1(O)CC[C@H]2[C@@H]3CCC4=CC(=O)CC[C@]4(C)[C@H]3[C@@H](O)C[C@@]21C,n,n,n,11,n,n,n,n
COc1ccccc1CC(=O)O/N=C(\N)Cc1cccc2ccccc12,n,n,n,12,n,34,n,n
O=C(c1cc(-c2ccc(Cl)cc2)on1)N1CCOCC1,n,n,n,n,n,n,x,x
Cc1ccc(CN2CCSc3ccc(C(=O)NC4CCCC4)cc32)cc1,n,n,n,n,n,n,x,x
COc1ccc2nc(C(F)(F)C(F)(F)F)c(C#N)c(N)c2c1,n,n,n,9.8,n,n,n,n
O=C(Cc1cc(=O)[nH][nH]1)N/N=C/c1ccccc1Cl,n,x,x,n,n,x,x,x
CC(C)(C)c1cc(N2CCOCC2)n2ncc(-c3ccccc3)c2n1,n,n,n,n,n,n,x,x
CCN(CC)c1ccc(C(=O)NC(=S)Nc2cc(S(=O)(=O)N3CCOCC3)ccc2-n2cncn2)cc1,n,n,n,18,n,n,n,n
Cc1nn(CC(=O)Nc2ccc3c(c2)OCO3)c(C)c1Cl,n,n,n,n,n,n,x,x
CCOC(=O)c1c(NC(=O)C2C3CCC(O3)C2C(=O)O)sc(C)c1-c1ccc(F)cc1 (stereo not drawn),n,n,n,13,n,n,n,n
CCCOC(=O)c1c(-c2ccc(C)cc2C)csc1NC(=O)C1C2CCC(O2)C1C(=O)O (stereo not drawn),n,n,n,11,n,n,n,n
COc1ccccc1CNC(=O)CCc1c(C)nc2cc(-c3ccccc3OC)nn2c1C,n,n,n,n,n,n,x,x
O=c1[nH][nH]c(C(F)(F)F)c1C=Nc1ccccc1,n,n,n,n,n,n,x,x
Cn1c(NCCCO)nc2c(c1=O)C1(CCCCC1)Cc1ccccc1-2,n,n,n,n,n,n,x,x
Cc1ccc(OCCn2cc(/C=N/NC(=O)c3ccncc3)c3ccccc32)cc1,n,n,n,9.9,n,n,n,n
Cn1c(=O)c2[nH]c(-c3cccnc3)nc2n(C)c1=O,n,n,n,14,n,n,n,n
CCOC(=O)c1c(NC(=O)C2C3CCC(O3)C2C(=O)O)sc2c1CCC(CC)C2 (stereo not drawn),n,n,n,14,n,n,n,n
SMILES,pPAFAH inh,PAFAH1B2 inh,PAFAH1B3 inh,PP5 primary,PP1 counter,PAFAH2 FP inh,PP5 inh confirm,PP1 counter 3x
Cc1ccc(OCCn2c(NC(=O)c3ccco3)nc3ccccc32)cc1,n,n,n,n,n,n,x,x
Cc1ccc[n+](C(C)C(=O)c2ccc(-c3ccccc3)cc2)c1 (stereo not drawn),n,n,n,n,n,n,x,x
Cc1noc(C)c1CSc1ccccc1C(=O)N1CCN(c2ccccc2)CC1,n,n,n,n,n,n,x,x
CC(=O)N1CCN(c2ccc(NCc3cccs3)cc2)CC1,n,n,n,n,n,n,x,x
O=C(CN1CCCC1)Nc1ccc2c(c1)CCC2,n,n,n,n,n,n,x,x
COc1ccc(NC(=O)CCN2CCN(S(=O)(=O)c3ccc(Br)cc3)CC2)cc1,n,n,n,n,n,n,x,x
COc1ccc(-c2csc(NC(=O)c3ccccc3S(C)(=O)=O)n2)cc1,n,n,n,11,n,n,n,n
CC1(C)C=Cc2c(ccc3c2OC[C@H](c2ccc(O)cc2O)C3)O1,n,n,n,9.6,n,n,n,n
O=C(Cc1cccc2ccccc12)NN1C(=O)/C(=C\c2cccnc2)SC1=S,n,n,n,n,n,n,x,x
Cc1ccc(S(=O)(=O)Nc2ccc(NC(=O)Nc3cccc(C(F)(F)F)c3)cc2)cc1,n,n,n,11,n,n,n,n
O=C(O)C/C(=C\c1cccc(NC(=O)c2ccccc2Cl)c1)c1nc2ccccc2s1,n,n,n,n,n,n,x,x
CCOc1cc(/C=C2\C(=O)N(c3ccc(C(N)=O)cc3)N=C2C)ccc1OC(=O)c1cccs1,n,n,n,12,n,n,n,n
CCOc1ncccc1C(=O)OCC(=O)Nc1ccc(C(N)=O)cc1,n,n,n,n,n,n,x,x
Cn1c(SCc2nnc3n2CCCCC3)nc2ccccc21,n,n,n,n,n,n,x,x
CO/N=C(\CCC(=O)O)c1cccs1,n,n,n,9.7,n,n,n,n
O=C(COC(=O)c1ccccn1)Nc1cccc(Cl)c1,n,n,n,n,n,n,x,x
Cc1ccc(NS(=O)(=O)c2ccc(NC(=O)c3cccc(NC(=O)C(C)C)c3)cc2)cc1,n,n,n,9.8,n,n,n,n
C[C@H](NC(=O)c1nc[nH]c1C(=O)N[C@@H](Cc1ccccc1)C(=O)OC(C)(C)C)C(=O)OC(C)(C)C,n,n,n,11,n,n,n,n
COCCn1nnnc1C(C(C)C)N1CCOCC1 (stereo not drawn),n,n,n,n,n,n,x,x
O=[N+]([O-])c1cc(/C=N/O)ccc1Sc1ccccc1,n,n,n,10,n,n,n,n
O=C1C(Cl)=C(N2CCN(c3ccccc3[N+](=O)[O-])CC2)C(=O)c2ccccc21,n,28,49,14,n,40,24,n
CCCOc1ccc(C(=O)N/N=C/c2c[nH]c3ccc(Br)cc23)cc1,27,n,n,12,n,n,n,n
O=C(c1cccc(C(F)(F)F)c1)N1CCC(O)(CS(=O)(=O)Cc2ccccc2Cl)CC1,n,n,n,11,n,n,n,n
